PubChem BioAssay (EPA / NIEHS)
Active and inactive are the calls of the source. The calls were made as follows: active = hit-call score of the fitted dose curve at least 0.9, where 1 is the maximum; inactive = score below 0.9.

What was measured:
[1] = APR_HepG2_NuclearSize_72hr: Apredica 72-hour HepG2 Assay for Nuclear Size (AID 2282925); settings: high-content imaging, actives raise or lower the signal
Procedure, shortened: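 HepG2 cells were exposed to compounds at ten concentrations from 0.39 to 200 uM (duplicate, 0.5% DMSO final) for 72 hr. After fixation in 3.7% formaldehyde, nuclei were stained with Hoechst 33342 (2 ug/mL) and imaged at 20x.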

[2] = ATG_CRE_CIS: Attagene CIS-FACTORIAL HepG2 Assay for human cAMP Responsive Element (CRE) binding protein 3 (AID 2282926); settings: HepG2 CRE cis-reporter, Attagene multiplexed mRNA; actives raise or lower the signal
Procedure, shortened: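 HepG2 cells transiently transfected with cis-element-driven multiple reporter transcription units; CRE reporter mRNA measured 24 h after dosing by RT-PCR, 6-FAM labelling, HpaI digestion and capillary electrophoresis. Bidirectional fit versus DMSO baseline.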

[3] = target: CCAAT/enhancer-binding protein beta (Homo sapiens) (UniProt P17676); test: ATG_C_EBP_CIS: Attagene CIS-FACTORIAL HepG2 Assay for human CCAAT/Enhancer Binding Protein (C/EBP) beta (AID 2282927); settings: HepG2 Attagene cis-factorial transcription factor reporter; actives raise or lower the signal
Sequence of CCAAT/enhancer-binding protein beta (Homo sapiens) (P17676 whole entry, looked up): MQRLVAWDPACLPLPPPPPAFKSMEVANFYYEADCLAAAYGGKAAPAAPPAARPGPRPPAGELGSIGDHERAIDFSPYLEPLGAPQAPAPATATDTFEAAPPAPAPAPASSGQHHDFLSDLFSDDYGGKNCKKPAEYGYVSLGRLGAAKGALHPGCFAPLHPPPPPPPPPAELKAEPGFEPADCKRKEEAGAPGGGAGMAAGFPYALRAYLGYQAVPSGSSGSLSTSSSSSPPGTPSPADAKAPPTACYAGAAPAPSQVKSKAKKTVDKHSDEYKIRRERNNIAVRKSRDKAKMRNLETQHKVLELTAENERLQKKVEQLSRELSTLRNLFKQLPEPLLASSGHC
Procedure, shortened: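 Following a 24 h incubation with test chemical, transfected HepG2 cells yielded RNA whose reporter transcripts were quantified by RT-PCR and fluorescent capillary electrophoresis, with DMSO serving as baseline for bidirectional fitting.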

[4] = ATG_CMV_CIS: Attagene CIS-FACTORIAL HepG2 Assay for human CMV (Internal Marker) (AID 2282928); settings: HepG2 CMV promoter reporter, transcription factor profiling; actives raise or lower the signal;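 also: endpoint acts as a background internal control marker rather than a target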
Procedure, shortened: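 After transient transfection of HepG2 with reporter transcription units driven by cis-regulatory promoters, cells receive test chemical for 24 h. Labeled reporter amplicons, digested with HpaI, are sized and quantified by capillary electrophoresis against DMSO.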

[5] = ATG_DR4_LXR_CIS: Attagene CIS-FACTORIAL HepG2 Assay for human Liver X Receptor (LXR), DR4 submotif (AID 2282929); settings: HepG2 Attagene DR4 cis-reporter, mRNA transcription; actives raise or lower the signal
Procedure, shortened: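 Transiently transfected HepG2 liver cells; cis-regulated reporters; 24 h dosing. RT-PCR plus CE read-out of reporter mRNA. DMSO baseline, bidirectional curve fitting.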

[6] = target: Aryl hydrocarbon receptor (Homo sapiens) (UniProt P35869); test: ATG_Ahr_CIS: Attagene CIS-FACTORIAL HepG2 Assay for human Aryl Hydrocarbon Receptor (Ahr) (AID 2282930); settings: HepG2 AhR cis-factorial reporter transcription; actives raise or lower the signal
Sequence of Aryl hydrocarbon receptor (Homo sapiens) (P35869 whole entry, looked up): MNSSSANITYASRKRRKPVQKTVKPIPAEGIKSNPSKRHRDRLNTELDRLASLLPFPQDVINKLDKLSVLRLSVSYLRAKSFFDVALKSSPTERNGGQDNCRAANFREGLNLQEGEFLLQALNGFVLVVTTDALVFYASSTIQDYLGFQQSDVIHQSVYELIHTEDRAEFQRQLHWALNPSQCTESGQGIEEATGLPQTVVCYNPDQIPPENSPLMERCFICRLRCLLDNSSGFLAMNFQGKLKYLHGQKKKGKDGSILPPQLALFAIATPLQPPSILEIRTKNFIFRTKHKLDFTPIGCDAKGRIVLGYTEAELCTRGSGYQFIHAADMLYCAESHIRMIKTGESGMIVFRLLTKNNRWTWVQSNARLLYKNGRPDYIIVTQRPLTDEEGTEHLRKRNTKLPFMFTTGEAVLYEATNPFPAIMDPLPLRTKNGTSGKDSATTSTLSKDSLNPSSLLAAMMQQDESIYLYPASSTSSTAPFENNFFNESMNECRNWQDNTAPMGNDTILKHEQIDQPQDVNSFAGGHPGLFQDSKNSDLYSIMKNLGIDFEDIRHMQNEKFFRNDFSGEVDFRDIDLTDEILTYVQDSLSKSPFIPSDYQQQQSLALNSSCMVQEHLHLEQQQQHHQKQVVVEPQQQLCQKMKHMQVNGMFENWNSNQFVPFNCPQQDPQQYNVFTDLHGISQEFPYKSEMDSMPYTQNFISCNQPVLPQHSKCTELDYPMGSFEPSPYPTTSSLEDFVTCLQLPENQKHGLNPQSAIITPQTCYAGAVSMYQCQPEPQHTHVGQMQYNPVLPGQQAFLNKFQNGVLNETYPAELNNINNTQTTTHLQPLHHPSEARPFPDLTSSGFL
Procedure, shortened: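 Values derive from bidirectional fitting against DMSO negative control. Underlying signal: cis-element reporter mRNA in transiently transfected HepG2, harvested 24 h post-dose and measured by RT-PCR plus capillary electrophoresis.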

[7] = ATG_AP_1_CIS: Attagene CIS-FACTORIAL HepG2 Assay for human Activator Protein 1 (AP-1) (AID 2282931); settings: HepG2 Attagene cis-factorial AP-1 reporter mRNA; actives raise or lower the signal
Procedure, shortened: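 We transfected HepG2 cells transiently with a set of cis-regulated reporter transcription units, dosed them for 24 h, and quantified reporter mRNA via RT-PCR and capillary electrophoresis, scoring gain or loss of signal relative to DMSO.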

[8] = ATG_AP_2_CIS: Attagene CIS-FACTORIAL HepG2 Assay for human Activator Protein 2 (AP-2) (AID 2282932); settings: HepG2 AP-2 cis-reporter, Attagene transcription factor profiling; actives raise or lower the signal
Procedure, shortened: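 Bidirectional curve fitting against DMSO was applied to reporter mRNA signals from HepG2 cells 24 h after dosing. Cis-promoter reporter units, transiently transfected, were read by RT-PCR plus capillary electrophoresis.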

[9] = ATG_BRE_CIS: Attagene CIS-FACTORIAL HepG2 Assay for human Bone Morphogenetic Protein (BMP) Response Element (BRE) (AID 2282933); settings: HepG2 BMP response element reporter, Attagene transcription factor profiling; actives raise or lower the signal
Procedure, shortened: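 Endogenous transcription factor activity read in transiently transfected HepG2 cells after 24 h chemical exposure. Bidirectional curve fitting against DMSO; readout is reporter transcript level by RT-PCR with capillary electrophoresis of labelled products.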

[10] = target: Retinoic acid receptor alpha (Homo sapiens) (UniProt P10276); test: ATG_DR5_RAR_CIS: Attagene CIS-FACTORIAL HepG2 Assay for human Retinoic Acid Receptor Alpha (RARE), DR5 submotif (AID 2282934); settings: HepG2 Attagene cis-factorial RARE DR5 reporter, mRNA; actives raise or lower the signal
Sequence of Retinoic acid receptor alpha (Homo sapiens) (P10276 whole entry, looked up): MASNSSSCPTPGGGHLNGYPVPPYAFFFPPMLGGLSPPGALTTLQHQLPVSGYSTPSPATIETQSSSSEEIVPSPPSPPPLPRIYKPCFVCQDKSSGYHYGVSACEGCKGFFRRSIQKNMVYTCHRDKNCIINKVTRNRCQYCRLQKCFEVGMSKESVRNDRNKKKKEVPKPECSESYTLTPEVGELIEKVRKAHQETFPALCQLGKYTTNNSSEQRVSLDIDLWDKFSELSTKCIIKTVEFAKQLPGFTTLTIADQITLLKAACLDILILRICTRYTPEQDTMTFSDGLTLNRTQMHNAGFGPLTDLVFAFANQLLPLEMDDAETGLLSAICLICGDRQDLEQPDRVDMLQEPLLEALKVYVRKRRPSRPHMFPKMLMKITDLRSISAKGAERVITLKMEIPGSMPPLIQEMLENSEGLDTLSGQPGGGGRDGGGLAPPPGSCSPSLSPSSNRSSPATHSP
Procedure, shortened: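 Endpoint fitted in both directions relative to DMSO as negative control. It reflects DR5 cis-element reporter mRNA induction in transiently transfected HepG2 cells, measured 24 h after dosing through RT-PCR and fluorescent capillary electrophoresis.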

[11] = target: Transcription factor E2F1 (Homo sapiens) (UniProt Q01094); test: ATG_E2F_CIS: Attagene CIS-FACTORIAL HepG2 Assay for human E2F Transcription Factor 1 (AID 2282935); settings: HepG2 Attagene cis-reporter, E2F reporter RNA transcripts; actives raise or lower the signal
Sequence of Transcription factor E2F1 (Homo sapiens) (Q01094 whole entry, looked up): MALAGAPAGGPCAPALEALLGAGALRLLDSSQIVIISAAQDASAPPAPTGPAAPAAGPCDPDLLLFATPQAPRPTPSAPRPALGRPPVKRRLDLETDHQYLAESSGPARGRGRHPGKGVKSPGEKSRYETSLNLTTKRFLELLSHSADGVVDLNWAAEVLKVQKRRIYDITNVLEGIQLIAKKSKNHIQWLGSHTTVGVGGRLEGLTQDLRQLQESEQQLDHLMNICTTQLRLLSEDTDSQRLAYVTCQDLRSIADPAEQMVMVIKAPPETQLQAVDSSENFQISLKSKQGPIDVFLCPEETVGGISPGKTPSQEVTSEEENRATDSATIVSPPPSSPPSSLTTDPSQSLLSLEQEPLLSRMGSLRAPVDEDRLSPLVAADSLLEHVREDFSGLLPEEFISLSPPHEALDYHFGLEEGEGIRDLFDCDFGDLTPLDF
Procedure, shortened: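 Multiplexed cis-reporter assay: HepG2, transient transfection, 24 h dosing, mRNA quantitation by labeled RT-PCR and CE.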

[12] = ATG_E_Box_CIS: Attagene CIS-FACTORIAL HepG2 Assay for human Enhancer Box (E-box) (AID 2282936); settings: HepG2 E-box cis-reporter transcription, actives raise or lower the signal
Procedure, shortened: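 Multiplexed CIS reporter system in transiently transfected HepG2 cells measures native transcription factor activity. Reporter RNA after 24 h exposure is profiled by RT-PCR-capillary electrophoresis.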

[13] = ATG_M_61_CIS: Attagene CIS-FACTORIAL HepG2 Assay for M61 Transcription Factor (Internal Marker) (AID 2282937); settings: HepG2 Attagene CIS-FACTORIAL M61 internal marker reporter; actives raise or lower the signal
Procedure, shortened: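 Multiplexed reporter mRNA assay, HepG2 human hepatoma cells, 24 h treatment. Signal: FAM-labelled, HpaI-digested RT-PCR fragments by CE. Fit: bidirectional, baseline DMSO.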

[14] = ATG_EGR_CIS: Attagene CIS-FACTORIAL HepG2 Assay for human Early Growth Response 1 (EGR1) (AID 2282938); settings: HepG2 Attagene CIS-FACTORIAL EGR reporter mRNA; actives raise or lower the signal
Procedure, shortened: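 Multiplexed cis-reporter system in human hepatoma HepG2 cells, transiently transfected. Cells are dosed for 24 h; reporter transcripts are amplified, fluorescently tagged and sized by capillary electrophoresis, with DMSO as negative control.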

[15] = ATG_M_19_CIS: Attagene CIS-FACTORIAL HepG2 Assay for M19 Transcription Factor (Internal Marker) (AID 2282939); settings: HepG2 Attagene CIS-FACTORIAL M19 internal marker reporter; actives raise or lower the signal
Procedure, shortened: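 Internal marker readout, fitted in both directions against DMSO, from HepG2 cells carrying transfected cis-element reporter constructs; RT-PCR and capillary electrophoresis of reporter mRNA after 24 h exposure.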

[16] = ATG_ERE_CIS: Attagene CIS-FACTORIAL HepG2 Assay for Estrogen Response Element (ERE) (AID 2282940); settings: HepG2 ERE cis-reporter, Attagene RNA transcript; actives raise or lower the signal
Procedure, shortened: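 After 24 h compound treatment, RNA from transfected HepG2 cells was reverse-transcribed, reporter cDNA PCR-amplified, FAM-labelled, HpaI-cut and resolved by capillary electrophoresis. ERE-driven cis reporter transcripts reflect endogenous factors; gain or loss scored against DMSO.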

[17] = ATG_Ets_CIS: Attagene CIS-FACTORIAL HepG2 Assay for human Erythroblast Transformation Specific (ETS) (AID 2282941); settings: HepG2 ETS cis-reporter transcription, actives raise or lower the signal
Procedure, shortened: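 Human HepG2 hepatoma cells were transiently transfected with promoter-driven reporter constructs and treated for 24 hours. Reporter transcripts were quantified by RT-PCR with fluorescent primer extension; bidirectional curve fitting used DMSO as reference.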

[18] = target: Hepatocyte nuclear factor 3-beta (Homo sapiens) (UniProt Q9Y261); test: ATG_FoxA2_CIS: Attagene CIS-FACTORIAL HepG2 Assay for human Forkhead box A2 (FOXA2) (AID 2282942); settings: HepG2 cis-reporter transcription factor activity, 24 h; actives raise or lower the signal
Sequence of Hepatocyte nuclear factor 3-beta (Homo sapiens) (Q9Y261 whole entry, looked up): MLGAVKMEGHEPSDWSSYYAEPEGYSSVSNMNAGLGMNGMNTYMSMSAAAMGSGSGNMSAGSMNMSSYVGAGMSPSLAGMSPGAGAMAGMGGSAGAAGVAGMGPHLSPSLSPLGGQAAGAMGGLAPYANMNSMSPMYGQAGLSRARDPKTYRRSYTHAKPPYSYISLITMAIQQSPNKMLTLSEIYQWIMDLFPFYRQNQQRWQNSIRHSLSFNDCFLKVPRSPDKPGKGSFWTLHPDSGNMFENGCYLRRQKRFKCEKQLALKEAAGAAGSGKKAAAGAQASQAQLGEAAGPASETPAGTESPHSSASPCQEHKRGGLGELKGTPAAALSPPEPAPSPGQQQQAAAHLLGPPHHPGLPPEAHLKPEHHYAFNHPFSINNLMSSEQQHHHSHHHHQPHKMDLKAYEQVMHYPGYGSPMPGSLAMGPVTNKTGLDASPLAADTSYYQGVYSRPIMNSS
Procedure, shortened: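 Multiplexed cis-element reporter assay in transiently transfected HepG2. Twenty-four hours post-dosing, RNA was reverse-transcribed, amplified, FAM-labelled, HpaI-digested and separated by CE. Activity gain or loss relative to DMSO.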

[19] = ATG_FoxO_CIS: Attagene CIS-FACTORIAL HepG2 Assay for human Forkhead box O (FoxO) (AID 2282943); settings: HepG2 Attagene cis-reporter, FoxO element, mRNA; actives raise or lower the signal
Procedure, shortened: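 Values reflect reporter mRNA induction or loss in HepG2 cells 24 h post-dosing, fitted bidirectionally with DMSO as negative control and baseline. Detection used RT-PCR and fluorescence capillary electrophoresis.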

[20] = ATG_GATA_CIS: Attagene CIS-FACTORIAL HepG2 Assay for human GATA Binding Protein (AID 2282944); settings: HepG2 GATA cis-element reporter, Attagene multiplex mRNA; actives raise or lower the signal
Procedure, shortened: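 Reporter transcripts from a GATA cis-regulated unit, among multiplexed reporters in transfected HepG2 cells, were measured by RT-PCR with capillary electrophoresis after 24 h dosing. Induction or loss scored relative to DMSO.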

Measured: AC50

Cc1cccc([N+](=O)[O-])c1C
inactive: all assays above

Nc1nc(N)c2nc(CNc3ccc(C(=O)N[C@@H](CCC(=O)O)C(=O)O)cc3)cnc2n1
active: [4] 0.00818 µM | [7] 0.00864 µM
inactive: all other assays above

NCC1(Cc2noc(=O)[nH]2)CCCCC1
inactive: all assays above

OC[C@@H](O)[C@@H](O)[C@H](O)[C@H](O)CO
inactive: all assays above

C=CCOC(=O)c1ccccc1C(=O)OCC=C
active: [3] 26.4 µM | [4] 26.2 µM | [5] 26.2 µM | [7] 25.8 µM
inactive: all other assays above

CC(=O)C(C)=CC1C(C)=CCCC1(C)C (stereo not given)
active: [16] 33.4 µM
inactive: all other assays above

CCCCCC(=O)O
active: [6] 82.2 µM
inactive: all other assays above
